In experiment [1] the target is T1, Mitogen-activated protein kinase 12 (Homo sapiens) (UniProt P53778).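 Also: values are averaged p38gamma kinase inhibition readings, compounds tested at 1 µM.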
T1 sequence (whole entry): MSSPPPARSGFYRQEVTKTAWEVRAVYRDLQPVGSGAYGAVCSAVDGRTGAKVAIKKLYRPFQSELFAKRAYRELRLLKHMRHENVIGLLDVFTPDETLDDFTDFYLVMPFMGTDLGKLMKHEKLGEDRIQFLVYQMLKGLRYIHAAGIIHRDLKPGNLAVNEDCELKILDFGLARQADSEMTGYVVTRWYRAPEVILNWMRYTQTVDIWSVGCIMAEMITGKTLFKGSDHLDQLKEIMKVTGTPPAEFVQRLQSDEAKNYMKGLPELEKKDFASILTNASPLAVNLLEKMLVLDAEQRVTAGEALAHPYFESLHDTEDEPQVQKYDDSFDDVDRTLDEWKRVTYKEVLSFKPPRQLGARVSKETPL
As to conditions: at 1 µM.

The target in experiment [2] is SRSF protein kinase 1 (Homo sapiens) (UniProt Q96SB4). The conditions noted are these: at 0.1 µM.
The target is the same in experiment [3]. The conditions noted are these: at 1 µM.
Experiment [4] addresses Phosphatidylinositol 4,5-bisphosphate 3-kinase catalytic subunit alpha isoform (Homo sapiens) (UniProt P42336). As to conditions: at 0.1 µM.
For experiment [5] the target is unchanged. The conditions noted are these: at 1 µM.
Experiment [6] concerns the target T2, Phosphatidylinositol 4,5-bisphosphate 3-kinase catalytic subunit delta isoform (Homo sapiens) (UniProt O00329).
T2 sequence (whole entry): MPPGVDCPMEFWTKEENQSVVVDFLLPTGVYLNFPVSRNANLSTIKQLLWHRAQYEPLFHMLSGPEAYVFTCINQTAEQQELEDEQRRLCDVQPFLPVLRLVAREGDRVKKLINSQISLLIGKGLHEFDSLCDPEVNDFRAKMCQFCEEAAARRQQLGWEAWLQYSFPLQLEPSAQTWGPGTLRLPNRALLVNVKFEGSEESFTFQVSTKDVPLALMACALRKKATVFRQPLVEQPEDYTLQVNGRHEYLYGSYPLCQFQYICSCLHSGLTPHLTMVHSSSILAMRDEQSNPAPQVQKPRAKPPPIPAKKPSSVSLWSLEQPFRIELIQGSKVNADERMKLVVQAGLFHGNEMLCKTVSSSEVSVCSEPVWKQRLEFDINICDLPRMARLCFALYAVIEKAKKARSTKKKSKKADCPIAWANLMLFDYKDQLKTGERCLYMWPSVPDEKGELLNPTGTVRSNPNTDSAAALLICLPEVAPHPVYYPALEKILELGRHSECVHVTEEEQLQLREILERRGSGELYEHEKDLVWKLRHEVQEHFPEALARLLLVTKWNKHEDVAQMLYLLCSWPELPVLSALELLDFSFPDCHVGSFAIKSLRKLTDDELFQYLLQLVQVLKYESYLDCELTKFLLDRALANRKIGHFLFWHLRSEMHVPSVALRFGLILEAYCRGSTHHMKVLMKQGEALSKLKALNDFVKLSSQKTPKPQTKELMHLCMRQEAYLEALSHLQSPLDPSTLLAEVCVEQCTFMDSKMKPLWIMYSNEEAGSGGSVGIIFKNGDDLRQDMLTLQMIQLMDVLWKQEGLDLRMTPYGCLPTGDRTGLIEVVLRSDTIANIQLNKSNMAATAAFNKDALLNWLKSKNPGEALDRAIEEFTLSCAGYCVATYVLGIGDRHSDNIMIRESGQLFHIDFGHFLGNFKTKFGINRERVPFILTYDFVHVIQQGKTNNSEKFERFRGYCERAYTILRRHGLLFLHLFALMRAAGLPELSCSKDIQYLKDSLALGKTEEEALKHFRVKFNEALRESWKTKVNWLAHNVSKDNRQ
As to conditions: at 0.1 µM.

The target in experiment [7] is T2, Phosphatidylinositol 4,5-bisphosphate 3-kinase catalytic subunit delta isoform (Homo sapiens). As to conditions: at 1 µM.
For experiment [8], the target named is Phosphatidylinositol 4-kinase beta (Homo sapiens) (UniProt Q9UBF8). As to conditions: at 1 µM.
Experiment [9] addresses Sphingosine kinase 1 (Homo sapiens) (UniProt Q9NYA1). As to conditions: at 0.1 µM.
The target is the same in experiment [10]. The conditions noted are these: at 1 µM.
Experiment [11] addresses T3, Sphingosine kinase 2 (Homo sapiens) (UniProt Q9NRA0).
T3 sequence (whole entry): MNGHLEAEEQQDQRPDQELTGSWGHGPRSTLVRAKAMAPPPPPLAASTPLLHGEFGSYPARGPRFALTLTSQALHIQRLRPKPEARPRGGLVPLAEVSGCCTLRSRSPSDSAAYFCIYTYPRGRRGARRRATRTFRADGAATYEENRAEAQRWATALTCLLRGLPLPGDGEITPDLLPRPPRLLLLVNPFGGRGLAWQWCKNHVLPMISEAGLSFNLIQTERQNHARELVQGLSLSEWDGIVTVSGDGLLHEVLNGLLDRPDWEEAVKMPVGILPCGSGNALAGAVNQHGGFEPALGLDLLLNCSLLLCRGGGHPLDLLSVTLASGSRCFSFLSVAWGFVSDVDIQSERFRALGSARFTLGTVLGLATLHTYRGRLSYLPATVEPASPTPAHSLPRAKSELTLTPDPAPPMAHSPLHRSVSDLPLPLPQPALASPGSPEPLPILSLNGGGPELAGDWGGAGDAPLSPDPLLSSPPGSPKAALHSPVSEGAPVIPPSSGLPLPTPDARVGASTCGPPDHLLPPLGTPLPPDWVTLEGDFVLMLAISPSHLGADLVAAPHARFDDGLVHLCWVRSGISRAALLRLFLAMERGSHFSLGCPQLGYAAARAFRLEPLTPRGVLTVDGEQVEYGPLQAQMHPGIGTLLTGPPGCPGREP
As to conditions: at 0.1 µM.

Experiment [12] addresses T3, Sphingosine kinase 2 (Homo sapiens). As to conditions: at 1 µM.
In experiment [13] the target is Casein kinase II subunit alpha (Homo sapiens) (UniProt P68400). The conditions noted are these: at 0.1 µM.
The target is the same in experiment [14]. The conditions noted are these: at 1 µM.
The target in experiment [15] is T4, Inhibitor of nuclear factor kappa-B kinase subunit alpha (Homo sapiens) (UniProt O15111).
T4 sequence (whole entry): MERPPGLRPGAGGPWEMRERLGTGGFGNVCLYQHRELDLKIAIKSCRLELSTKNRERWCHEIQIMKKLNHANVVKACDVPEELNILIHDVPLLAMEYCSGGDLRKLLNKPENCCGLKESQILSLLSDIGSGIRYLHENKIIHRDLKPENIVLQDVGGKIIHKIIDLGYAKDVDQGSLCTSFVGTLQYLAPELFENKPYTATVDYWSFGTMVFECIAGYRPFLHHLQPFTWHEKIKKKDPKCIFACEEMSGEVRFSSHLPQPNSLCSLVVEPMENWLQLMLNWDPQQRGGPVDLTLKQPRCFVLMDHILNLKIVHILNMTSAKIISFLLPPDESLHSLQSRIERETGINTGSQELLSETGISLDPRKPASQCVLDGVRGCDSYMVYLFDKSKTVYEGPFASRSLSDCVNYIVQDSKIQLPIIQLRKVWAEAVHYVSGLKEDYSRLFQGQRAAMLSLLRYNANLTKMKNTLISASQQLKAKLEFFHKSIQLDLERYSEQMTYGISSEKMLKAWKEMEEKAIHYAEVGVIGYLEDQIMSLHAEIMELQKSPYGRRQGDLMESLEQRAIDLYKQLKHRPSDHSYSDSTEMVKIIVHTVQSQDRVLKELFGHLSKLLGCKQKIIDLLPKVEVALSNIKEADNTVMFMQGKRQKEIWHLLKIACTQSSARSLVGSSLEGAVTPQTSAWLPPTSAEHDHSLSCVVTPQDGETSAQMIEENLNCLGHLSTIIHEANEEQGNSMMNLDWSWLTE
The conditions noted are these: at 0.1 µM.

Experiment [16] concerns the target T4, Inhibitor of nuclear factor kappa-B kinase subunit alpha (Homo sapiens). As to conditions: at 1 µM.
Experiment [17] concerns the target T5, Inhibitor of nuclear factor kappa-B kinase subunit beta (Homo sapiens) (UniProt O14920).
T5 sequence (whole entry): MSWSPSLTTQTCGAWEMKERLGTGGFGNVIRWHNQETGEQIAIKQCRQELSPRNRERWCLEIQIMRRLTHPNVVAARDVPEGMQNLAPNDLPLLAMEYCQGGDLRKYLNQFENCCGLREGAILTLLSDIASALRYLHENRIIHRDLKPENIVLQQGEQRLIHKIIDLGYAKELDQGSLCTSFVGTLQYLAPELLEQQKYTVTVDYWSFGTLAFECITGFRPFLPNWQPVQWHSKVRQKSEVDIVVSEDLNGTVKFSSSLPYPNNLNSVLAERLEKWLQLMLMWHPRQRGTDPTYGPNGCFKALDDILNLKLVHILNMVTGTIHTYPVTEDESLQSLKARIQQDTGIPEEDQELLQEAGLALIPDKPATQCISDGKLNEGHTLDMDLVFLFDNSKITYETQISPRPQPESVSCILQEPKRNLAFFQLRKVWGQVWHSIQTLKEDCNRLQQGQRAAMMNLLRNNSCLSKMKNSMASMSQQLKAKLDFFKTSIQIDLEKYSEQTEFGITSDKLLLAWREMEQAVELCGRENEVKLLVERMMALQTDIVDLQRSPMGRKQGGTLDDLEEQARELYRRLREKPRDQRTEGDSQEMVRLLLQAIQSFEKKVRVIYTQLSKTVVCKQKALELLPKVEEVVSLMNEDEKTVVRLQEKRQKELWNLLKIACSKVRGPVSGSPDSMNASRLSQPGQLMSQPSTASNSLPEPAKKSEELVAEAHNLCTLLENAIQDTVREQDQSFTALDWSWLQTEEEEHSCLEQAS
The conditions noted are these: at 0.1 µM.

Experiment [18] deals with T5, Inhibitor of nuclear factor kappa-B kinase subunit beta (Homo sapiens). As to conditions: at 1 µM.
Experiment [19] concerns the target T6, Inhibitor of nuclear factor kappa-B kinase subunit epsilon (Homo sapiens) (UniProt Q14164).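 Also: mean inhibition of IKKε reported, from the GSK PKIS dataset.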
T6 sequence (whole entry): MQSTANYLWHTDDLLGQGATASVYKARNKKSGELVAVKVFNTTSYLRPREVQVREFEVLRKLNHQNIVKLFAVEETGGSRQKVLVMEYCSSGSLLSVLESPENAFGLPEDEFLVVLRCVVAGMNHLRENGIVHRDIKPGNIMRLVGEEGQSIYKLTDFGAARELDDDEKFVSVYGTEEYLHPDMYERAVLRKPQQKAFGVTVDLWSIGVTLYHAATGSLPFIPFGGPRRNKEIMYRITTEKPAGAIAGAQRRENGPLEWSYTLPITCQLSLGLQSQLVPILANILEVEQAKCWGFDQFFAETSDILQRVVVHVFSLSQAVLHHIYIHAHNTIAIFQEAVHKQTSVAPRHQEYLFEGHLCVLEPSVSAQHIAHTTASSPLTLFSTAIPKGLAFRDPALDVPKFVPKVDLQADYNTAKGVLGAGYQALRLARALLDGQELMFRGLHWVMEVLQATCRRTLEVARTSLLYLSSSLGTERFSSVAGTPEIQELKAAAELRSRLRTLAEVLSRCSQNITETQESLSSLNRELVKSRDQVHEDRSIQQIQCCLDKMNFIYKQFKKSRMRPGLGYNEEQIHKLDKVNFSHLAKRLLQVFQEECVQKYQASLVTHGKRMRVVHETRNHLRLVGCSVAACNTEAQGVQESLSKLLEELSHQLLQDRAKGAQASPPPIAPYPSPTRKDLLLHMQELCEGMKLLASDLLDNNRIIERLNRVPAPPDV
The conditions noted are these: at 0.1 µM.

The target in experiment [20] is Phosphatidylinositol 4-kinase beta (Homo sapiens) (UniProt Q9UBF8). As to conditions: at 0.1 µM.

What is called inhibition is the drop in the measured response relative to a control, in per cent.

Chain of Phosphatidylinositol 4,5-bisphosphate 3-kinase catalytic subunit alpha isoform (Homo sapiens) (P42336 whole entry, canonical isoform): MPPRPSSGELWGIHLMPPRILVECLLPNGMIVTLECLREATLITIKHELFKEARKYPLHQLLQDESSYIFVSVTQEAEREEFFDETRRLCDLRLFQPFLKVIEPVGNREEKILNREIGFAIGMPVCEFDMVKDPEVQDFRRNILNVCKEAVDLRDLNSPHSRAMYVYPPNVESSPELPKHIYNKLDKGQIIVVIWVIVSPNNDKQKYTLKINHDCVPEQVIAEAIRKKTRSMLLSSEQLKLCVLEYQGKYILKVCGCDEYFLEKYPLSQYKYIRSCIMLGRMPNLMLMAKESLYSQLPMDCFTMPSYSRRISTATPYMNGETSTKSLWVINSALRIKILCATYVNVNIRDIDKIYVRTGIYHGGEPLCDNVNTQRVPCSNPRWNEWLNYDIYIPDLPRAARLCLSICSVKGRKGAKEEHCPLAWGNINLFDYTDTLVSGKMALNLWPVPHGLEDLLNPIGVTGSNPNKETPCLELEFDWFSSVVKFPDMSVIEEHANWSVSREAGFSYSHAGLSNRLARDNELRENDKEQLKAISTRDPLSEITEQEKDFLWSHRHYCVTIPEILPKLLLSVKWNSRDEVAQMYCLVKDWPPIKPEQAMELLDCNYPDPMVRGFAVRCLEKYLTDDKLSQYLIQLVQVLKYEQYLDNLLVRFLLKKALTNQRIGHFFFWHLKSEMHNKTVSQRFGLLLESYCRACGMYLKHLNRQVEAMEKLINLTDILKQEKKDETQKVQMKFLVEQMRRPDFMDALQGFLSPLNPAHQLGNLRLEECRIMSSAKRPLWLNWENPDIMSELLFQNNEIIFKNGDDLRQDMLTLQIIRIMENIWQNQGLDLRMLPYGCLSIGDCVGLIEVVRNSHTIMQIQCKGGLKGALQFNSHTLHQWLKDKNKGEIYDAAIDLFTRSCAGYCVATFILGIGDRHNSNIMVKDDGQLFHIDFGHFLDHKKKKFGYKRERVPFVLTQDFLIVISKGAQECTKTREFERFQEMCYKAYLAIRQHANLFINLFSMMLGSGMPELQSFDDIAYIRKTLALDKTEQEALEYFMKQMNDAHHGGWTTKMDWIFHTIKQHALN
Chain of Phosphatidylinositol 4-kinase beta (Homo sapiens) (Q9UBF8 2-816 limits assumed): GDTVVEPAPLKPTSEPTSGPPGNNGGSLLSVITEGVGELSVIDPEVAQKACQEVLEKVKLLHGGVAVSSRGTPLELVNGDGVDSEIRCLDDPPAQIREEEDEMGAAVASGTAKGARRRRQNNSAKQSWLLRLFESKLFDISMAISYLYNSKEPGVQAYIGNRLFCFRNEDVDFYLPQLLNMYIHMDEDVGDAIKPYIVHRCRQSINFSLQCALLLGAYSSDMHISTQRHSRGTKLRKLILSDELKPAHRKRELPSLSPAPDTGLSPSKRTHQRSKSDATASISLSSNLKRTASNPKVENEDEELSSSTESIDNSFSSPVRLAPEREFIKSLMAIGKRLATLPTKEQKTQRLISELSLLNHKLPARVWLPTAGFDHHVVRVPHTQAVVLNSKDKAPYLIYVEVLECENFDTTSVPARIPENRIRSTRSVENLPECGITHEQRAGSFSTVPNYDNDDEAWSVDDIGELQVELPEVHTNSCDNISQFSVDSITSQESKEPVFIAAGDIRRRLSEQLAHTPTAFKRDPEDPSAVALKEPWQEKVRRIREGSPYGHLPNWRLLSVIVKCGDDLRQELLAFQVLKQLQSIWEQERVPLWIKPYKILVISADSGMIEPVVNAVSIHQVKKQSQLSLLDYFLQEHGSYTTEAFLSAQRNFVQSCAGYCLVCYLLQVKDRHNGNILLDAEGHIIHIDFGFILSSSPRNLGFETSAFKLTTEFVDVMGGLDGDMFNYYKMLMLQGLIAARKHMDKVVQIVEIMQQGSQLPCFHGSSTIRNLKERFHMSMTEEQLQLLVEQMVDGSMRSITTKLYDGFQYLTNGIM
Chain of Casein kinase II subunit alpha (Homo sapiens) (P68400 whole entry, looked up): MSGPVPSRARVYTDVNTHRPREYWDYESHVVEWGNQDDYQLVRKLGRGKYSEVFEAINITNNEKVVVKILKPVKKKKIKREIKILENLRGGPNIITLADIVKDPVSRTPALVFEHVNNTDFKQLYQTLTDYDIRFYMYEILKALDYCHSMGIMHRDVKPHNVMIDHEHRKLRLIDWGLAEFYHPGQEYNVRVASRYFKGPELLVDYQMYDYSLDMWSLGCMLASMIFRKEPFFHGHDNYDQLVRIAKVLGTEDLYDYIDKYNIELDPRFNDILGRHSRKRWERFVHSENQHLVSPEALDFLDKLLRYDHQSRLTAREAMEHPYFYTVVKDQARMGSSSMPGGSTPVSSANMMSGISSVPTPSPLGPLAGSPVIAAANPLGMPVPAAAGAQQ
Chain of Sphingosine kinase 1 (Homo sapiens) (Q9NYA1 whole entry): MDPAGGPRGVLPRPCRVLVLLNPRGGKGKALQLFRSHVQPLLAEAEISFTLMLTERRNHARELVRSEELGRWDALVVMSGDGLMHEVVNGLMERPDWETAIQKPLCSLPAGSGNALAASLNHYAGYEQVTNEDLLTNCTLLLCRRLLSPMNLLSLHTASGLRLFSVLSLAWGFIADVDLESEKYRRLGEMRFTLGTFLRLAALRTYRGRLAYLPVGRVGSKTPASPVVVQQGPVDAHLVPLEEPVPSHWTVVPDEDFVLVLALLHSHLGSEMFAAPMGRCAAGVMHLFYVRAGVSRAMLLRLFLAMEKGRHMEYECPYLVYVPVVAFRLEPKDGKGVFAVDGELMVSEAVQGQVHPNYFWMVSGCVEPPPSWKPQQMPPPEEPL
Chain of SRSF protein kinase 1 (Homo sapiens) (Q96SB4 whole entry): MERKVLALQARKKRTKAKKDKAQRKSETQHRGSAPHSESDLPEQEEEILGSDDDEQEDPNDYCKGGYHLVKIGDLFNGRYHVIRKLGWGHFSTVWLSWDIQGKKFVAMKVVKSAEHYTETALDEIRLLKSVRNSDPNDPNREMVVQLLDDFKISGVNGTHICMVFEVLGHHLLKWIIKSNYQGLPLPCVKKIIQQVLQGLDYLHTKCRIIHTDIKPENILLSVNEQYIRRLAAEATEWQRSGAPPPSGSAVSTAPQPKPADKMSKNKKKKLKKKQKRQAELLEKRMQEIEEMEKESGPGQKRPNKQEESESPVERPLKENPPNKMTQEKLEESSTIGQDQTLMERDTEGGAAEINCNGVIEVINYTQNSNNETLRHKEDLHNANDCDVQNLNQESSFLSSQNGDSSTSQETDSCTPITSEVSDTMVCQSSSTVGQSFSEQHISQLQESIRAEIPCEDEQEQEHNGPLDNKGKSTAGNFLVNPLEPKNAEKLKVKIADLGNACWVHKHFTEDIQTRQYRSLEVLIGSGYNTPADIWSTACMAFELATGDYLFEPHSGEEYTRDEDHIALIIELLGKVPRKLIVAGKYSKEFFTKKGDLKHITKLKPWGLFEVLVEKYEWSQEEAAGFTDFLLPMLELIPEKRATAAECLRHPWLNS

Regarding `NS(=O)(=O)c1ccc(N/N=C2\C(=O)Nc3ccc(C(=O)NCCCn4ccnc4)cc32)cc1`, the inhibition in experiment [1] is 2.75%; in experiment [2], -0.49%; in experiment [3], 2.62%; in experiment [4], 3.67%; in experiment [5], 4.54%; in experiment [6], 0.52%. Besides, the inhibition in [7] was 2.39%; in [8], -5.49%; in experiment [9], 14.8%; in experiment [10] it was -2.65%; in experiment [11], 0.75%; in experiment [12], -2.51%. Also, the inhibition in experiment [13] was determined as 6.89%; in [14], 21%; in experiment [15], 2.62%; in experiment [16] it was 0.02%; in experiment [17], 12.3%; in [18], 14.7%. Further, the inhibition in experiment [19] came out at 10.8%.

In the case of `O=C1Nc2ccc(I)cc2C1=Cc1cc(Br)c(O)c(Br)c1`, the inhibition in experiment [1] is 6.31%; in experiment [2], -3.87%; in experiment [3] it was -2.51%; in experiment [4], 6.08%; in experiment [5] it was 23.5%; in [20], -3.41%. In addition, the inhibition in [8] was 32.6%; in experiment [9] it was -1.83%; in [10] it was 0.73%; in experiment [11] it was -0.66%; in experiment [12], 3.26%; in experiment [13], 4.28%. Also, the inhibition in experiment [14] amounted to 17.9%; in [15], 1.76%; in experiment [16] it was 3.02%; in experiment [17] it was 1.64%; in [18], 3.61%; in [19], 10.2%.

On to `Fc1ccc(-c2ncn(C3CCNCC3)c2-c2ccnc(Oc3ccc(F)c(F)c3)n2)cc1`, for which the inhibition in [2] was -3.26%; in [3] it was -1.49%; in experiment [4], 3.43%; in experiment [5] it was 3.41%; in experiment [6], 1.7%; in experiment [7] it was 3.53%. The inhibition is -1.47% in experiment [20]; 1.86% in experiment [8]; 1.28% in [9]; -0.78% in [10]; 1.4% in [11]; -2.94% in [12]. Also, the inhibition in experiment [13] was 1.69%; in [14], 3.12%; in [15] it was -1.24%; in experiment [16] it was 3.68%; in experiment [17] it was 6.9%; in [18] it was 5.72%. Moreover, the inhibition in experiment [19] is 6.6%.

The record behind these values is ChEMBL document CHEMBL1961873, “Compounds: GSK PKIS; Assays: Nanosyn kinase panel” (2012).
